Compound activity (PubChem BioAssay)
Sampled rows, rich in hits. Any-hit rate of the full collection: about 4.1%.
Peg3 prom inh: reduces Peg3 promoter-driven luciferase expression in HeLa. 360,000 compounds, 1.7% hits. HeLa PEG-Prom luciferase reporter, luminescence, overnight. inhibition, % at 20 µM;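 active = inhibition of at least 50% at 20 µM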
TROY NFkB inh: blocks TROY-dependent signaling in reporter cells. Q293 LMP1-TROYcd NF-kB luciferase reporter, 4 h. 360,000 compounds, 0.98% hits. inhibition, % at 10 µM;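 active = compounds whose plate-normalised and pattern-corrected inhibition of the luciferase reporter signal at the single screening dose is 50% or more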
MITF TRPM1 inh: reduces MITF-dependent TRPM1 promoter luciferase signal; SK-MEL-5 TRPM1 promoter luciferase, 24 h; AID 488899; inhibition, % at 12.5 µM; 330,000 compounds, 0.83% hits;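 active = mean inhibition across replicates of 60% or more, whatever share of single replicates reaches that level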
Shn3 3UTR inh: inhibitors of Schnurri-3 3'UTR reporter in osteoblasts. Clone20 osteoblast Shn3 3'UTR firefly luciferase, 24 h. inhibition, % at 12.5 µM. 360,000 compounds, 0.52% hits. AID 588674;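 active = mean inhibition of at least 75% with every replicate also reaching 75%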;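 note: 0% = median of neutral control wells and 100% = pilot-screen positive control compound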
TWEAK Fn14 block: inhibitors of TWEAK-Fn14 interaction signaling; TWEAK-stimulated Fn14 reporter cells, luciferase luminescence, 8 h; inhibition, % at 10 µM; 360,000 compounds, 2% hits; AID 1159606; in the data active = inhibition above about 50%
LMP1 NFkB inh: Epstein-Barr LMP1 NF-kappaB reporter inhibition. LMP1-induced NF-kappaB luciferase reporter cells, luminescence. inhibition, % at 12.5 µM. 350,000 compounds, 0.69% hits; in the data active = inhibition above about 41%;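 note: 0% = neutral control wells and 100% = reference inhibitor control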
* = called active by the depositor; ? = inconclusive; · = no result shown.

SMILES	Peg3 prom inh	TROY NFkB inh	MITF TRPM1 inh	Shn3 3UTR inh	TWEAK Fn14 block	LMP1 NFkB inh
CCCCCCCCCCOC(=O)Cn1c(COc2ccccc2)[n+](C)c2ccccc21	100.0*	43.4	11.5	?	70.3*	29.3
CCC1CCCCN1C(=O)c1cc(COc2ccc3ncccc3c2)on1 (stereo not drawn)	2.6	16.3	10.4	87.7*	38.0	-7.0
CC(=O)Nc1cccc(-c2cc(NC=O)c3ncc(-c4cccc(C(C)=O)c4)n3c2)c1	43.7	3.0	·	-57.0	31.8	·
O=[N+]([O-])c1c(Nc2ccc(O)cc2)cc(Cl)c2nonc12	102.7*	83.1*	95.8*	94.8*	67.4*	13.4
CC(=O)Nc1ccccc1-c1ccccc1[N+](=O)[O-]	7.8	8.9	-7.0	-1.8	0.0	-5.8
CN(C)CCOC1(Cc2ccc(F)cc2)CCC(C(C)(C)C)CC1 (stereo not drawn)	8.3	2.3	37.3	10.0	-8.8	10.4
CCN1C(=O)[C@H]2[C@@H](c3ccc(-c4ccc(Cl)c(Cl)c4)cc3)N[C@@](Cc3ccccc3)(C(=O)OC)[C@H]2C1=O	17.8	0.7	18.5	6.1	15.3	3.3
CC(=O)Nc1ccccc1Nc1nc(NCCO)nc(N2CCCC2)n1	-6.6	-10.1	-4.5	0.8	-3.1	-4.9
Cc1cc(C)n(-c2nc3ccccc3c(=O)n2OCC(N)=O)n1	1.2	1.9	8.9	-17.9	24.2	-6.6
C=C1CCC[C@]2(C)C[C@H]3OC(=O)C(CNC(C)CC)[C@H]3CC12 (stereo partly drawn)	-17.6	-13.9	-4.2	-2.2	3.7	-4.4
COc1ccc(C(=O)/C=C/Nc2cc(C)ccn2)cc1	-45.9	5.8	-10.6	-15.6	74.8*	26.6
Cc1ccc(C=Nc2ccccc2C(N)=O)o1	-13.6	-12.3	-9.6	-7.3	-6.5	-1.6
CN(C)c1ccc(CC(=O)c2nc3ccccc3s2)cc1	-136.9	75.7*	-7.5	-26.7	78.0*	-10.0
COC(=O)c1cc2c(s1)-c1ccccc1OC2	-76.5	-64.7	-12.5	-17.3	-10.0	-12.3
CCOC(=O)N1CCN(c2cc(N3CCOCC3)c(F)cc2[N+](=O)[O-])CC1	11.1	6.2	12.2	10.4	50.7*	6.9
CCOC(=O)c1c(N)n(CCOC(=O)c2cccs2)c2nc3ccccc3nc12	-16.2	22.6	-3.8	2.8	-13.9	11.3
CC(=O)Nc1ccccc1C	10.6	3.1	2.8	-17.8	8.8	4.2
Cc1ccc(C(=O)c2ccccc2C(=O)OCC(=O)NCCc2ccc(Cl)cc2Cl)cc1	-10.6	6.4	2.4	19.9	19.6	1.3
CC1=NN(C(C#N)c2c(C)nn(Cc3ccccc3)c2C)C(C)(C)C1 (stereo not drawn)	-0.6	-6.5	1.7	-2.6	-3.8	57.4*
CC(C)CCn1c(SCC(=O)N2CC(=O)Nc3ccccc32)nc2scc(-c3cccs3)c2c1=O	-4.2	5.7	7.1	16.4	14.7	6.2
CCOc1ccc(NS(=O)(=O)c2ccc3c(c2)n(C)c(=O)n3C)cc1	18.6	4.7	15.8	39.6	12.3	-2.3
CCOC(=O)[C@]12CCC=C1N(Cc1ccco1)C(=O)[C@H](CC(=O)NCc1ccc(OC)c(OC)c1)C2	·	-3.2	·	·	-4.5	·
O=C(CCl)Nc1cccc(S(=O)(=O)N2CCCCCC2)c1	72.5*	3.3	75.4*	-7.2	16.7	-36.1
CCn1c(=NC(=O)CS(=O)(=O)c2ccccc2)sc2cccc(OC)c21	-29.4	20.6	-3.5	87.2*	2.5	12.4
CC(=O)c1ccc(NC(=O)CSc2nc(N3CCOCC3)nc(N3CCOCC3)n2)cc1	-121.3	-34.2	-12.4	-63.2	-20.2	-10.4
SMILES	Peg3 prom inh	TROY NFkB inh	MITF TRPM1 inh	Shn3 3UTR inh	TWEAK Fn14 block	LMP1 NFkB inh
O=C(OCc1cncs1)c1ccccc1	-13.9	-2.0	2.5	2.5	-0.8	-6.3
CCN(CC)S(=O)(=O)c1ccc(N2CC(C(=O)Nc3cccc(C(=O)NC4CC4)c3)CC2=O)cc1 (stereo not drawn)	-7.2	2.5	-5.2	-11.2	4.4	3.5
CCN1CCN(c2ccc(NC(=O)c3ccc(Cl)c(N4CCCC4=O)c3)cc2)CC1	-12.5	-14.8	-9.5	-10.1	-22.0	-2.7
O=[N+]([O-])c1ccc(Sc2cc[n+]([O-])c3ccccc23)c([N+](=O)[O-])c1	6.7	2.7	90.4*	-9.9	77.1*	-13.4
OCCCNc1cc(-c2ccnc(Nc3cccc(Cl)c3)n2)ccn1	103.4*	58.8*	?	90.5*	96.8*	89.0*
CN1C(=O)C2(NC(=O)c3ccccc3N2C)c2ccccc21 (stereo not drawn)	7.8	-5.8	4.3	-5.2	13.0	1.9
O=C(N/C(=C/c1ccccc1Cl)C(=O)N1CCOCC1)c1ccccc1	0.1	3.0	-3.4	79.4	8.7	66.8*
Cc1cc(C(=O)N/N=C/c2ccc([N+](=O)[O-])o2)c(C)o1	-10.6	22.0	82.9*	6.0	8.6	-10.8
COc1cc(-c2cc3nc(NCc4cccc(Cl)c4)ccn3n2)cc(OC)c1OC	24.7	42.1	·	6.1	65.2*	·
Fc1ccccc1N=C1NN=C(c2ccccc2)CS1	-247.5	41.2	-41.5	81.8	67.2*	-49.2
Cc1ccc(NC(=O)C2CCN(c3ncnc4sc(C)c(C)c34)CC2)cc1S(=O)(=O)N(C)C	26.8	51.0*	13.5	34.0	55.0*	-5.5
O=c1c2ccccc2ncn1-c1ccc2c(c1)OCCO2	-59.5	-4.3	-40.2	-22.5	50.8*	0.2
COCCNc1nc(-c2ccc(OC)cc2C)c2sc(-c3ccccc3)cc2n1	25.9	13.3	·	29.3	34.8	·
O=C(COc1ccccc1)Nc1c2c(nn1-c1ccc(F)cc1)CS(=O)(=O)C2	9.9	16.3	-0.3	-1.6	-3.3	-4.0
COc1ccc(C2CC(c3ccc(C)cc3)=NN2C(=O)CCC(=O)O)cc1OC (stereo not drawn)	4.0	-15.2	3.2	-0.6	-4.7	1.5
Cc1ccc(OCC(=O)Nc2ccc(O)c(-c3nc4ccccc4o3)c2)cc1	51.6*	6.6	42.4	34.0	-44.5	2.8
COc1ccc2[nH]c(=O)c(CN(CC3CCCO3)C(=O)Nc3ccc(F)cc3)cc2c1 (stereo not drawn)	76.7*	2.6	14.2	49.6	21.5	2.3
CN(CC(=O)Nc1ccc(F)cc1)CC(=O)N1CCCCCC1	4.6	4.3	9.1	0.6	19.6	-0.2
